Screens deposited in PubChem by SRMLSC.
Autofluor 339 = intrinsic fluorescence of library compounds, ex339/em460 – biochemical, MLSMR library, data from DPM-DC assay, artefact control, profiling panel; 65,000 tested, 5.5% active; compound autofluorescence, ex339/em460 nm, NADH buffer; stronger effect = higher value; 1 = no-compound wells, NADH background; AID 709; fluorescence fold increase at 10 µM;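 active = at 10 µM, mean starting fluorescence two-fold or more over control wells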;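 also: signal is the first read of a kinetic run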
NADH enzymes = blocks coupling enzymes of NAD/NADH assays. IC50, µM (doses to about 10 µM). 65,000 tested, 0.02% active. coupled PK/LDH NADH assays, four targets. AID 774;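 active = single-dose screening hits from any of four coupled enzyme assays that gave an IC50 when retested across doses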;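 also: the DPM-DC format reads NADH fluorescence rather than 340 nm absorbance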
A340 absorber = absorbance at 340 nm | fold change at 10 µM | 65,000 tested, under 10 active | AID 708 | compound absorbance at 340 nm, fold over control;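 active = at 10 µM dose, initial 340 nm absorbance at least 2 fold that of control wells; inactive = change under 2 fold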;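 also: initial absorbance extrapolated from kinetic A340 decline of NADH oxidation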
Spn PMK inh = inhibitors of Streptococcus pneumoniae phosphomevalonate kinase; purified PMK, PK/LDH-coupled NADH absorbance 340 nm; inhibition, % at 10 µM; 65,000 tested, 0.49% active; AID 539;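 active = top-ranked compounds by inhibition in the single 10 µM screen, taking a fixed number of the strongest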
MK inhibit = blocks S. pneumoniae mevalonate kinase; inhibition, % at 10 µM; purified MK, PK/LDH-coupled NADH absorbance 340 nm; AID 555; 65,000 tested, 0.48% active;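 active = ranked among the strongest by inhibition in the single 10 µM screen, a fixed top-ranked set picked for dose follow-up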
DPM-DC inhibit = blocks S. pneumoniae diphosphomevalonate decarboxylase | purified DPM-DC, PK/LDH coupled NADH fluorescence | calls only at 10 µM | 65,000 tested, 0.49% active;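 active = the 320 compounds with the highest percent inhibition in the single-dose primary screen, excluding strongly autofluorescent ones, cut at about 32% in these data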;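 also: kinetic rate of NADH fluorescence loss reporting ADP formed by the decarboxylase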
A number is an active result; i = inactive; nt = no result given; + = active, no number; [ ] = another dose, or the depositor's remark. An excerpt weighted towards active compounds, which were near 6.8% of everything screened.

SMILES | Autofluor 339 | NADH enzymes | A340 absorber | Spn PMK inh | MK inhibit | DPM-DC inhibit
Cc1ccc(-c2nc(C#N)c(NCCc3ccccn3)o2)cc1 | 2.63 | i | i | i | i | i
COC1=CC(=O)OC12CCCCC2 | i | i | i | i | i | i
COc1cc2c(cc1OC)-c1cc(NC3CCCCCC3)nc(=O)n1CC2 | 3.28 | i | i | i | i | nt
COc1ccc2nc(NC(=O)C3CCCN(S(=O)(=O)c4cccc5nsnc45)C3)sc2c1 (centres undefined) | i | i | i | i | i | i
Cc1occc1-c1nnc(SCC(=O)N2CCOCC2)n1CCc1ccccc1 | i | i | i | i | i | i
CCCc1nc(N2CCOCC2)c(C#N)c2c1CCCC2 | i | i | i | i | i | i
O=C(O)C1CC=CCC1C(=O)N1CCN(c2nc(-c3ccccc3)c3ccccc3n2)CC1 (centres undefined) | i | i | i | i | i | i
CN(C(=O)c1ccno1)c1nnc(-c2ccccn2)s1 | 5.14 | i | i | i | i | nt
Cc1cc(=O)oc2cc(OCC(O)CN3CCc4ccccc4C3)ccc12 (centres undefined) | 4.17 | i | i | i | i | nt
O=c1[nH]c(N2CCc3ccccc3C2)nc2c1CCCC2 | i | i | i | i | i | i
COc1ccc(-c2nc(C#N)c(NC(C)c3ccccc3)o2)cc1OC (centres undefined) | 3.9 | i | i | i | i | nt
Cc1c(NC(=O)C2CCCN2S(=O)(=O)c2ccc(Cl)cc2)c(=O)n(-c2ccccc2)n1C (centres undefined) | i | i | i | i | i | i
N#Cc1nc(-c2ccc(OCc3ccccc3)cc2)oc1N1CCC(C(N)=O)CC1 | 4 | i | i | i | i | nt
CCOC(=O)CC1(CC(=O)OCC)NC(=O)c2c(C)sc(C(=O)OCC)c2N1 | 3 | i | i | i | i | nt
Cc1noc(NS(=O)(=O)c2ccc(NC(=O)CSc3nc4c(cc3C#N)CCC4)cc2)c1C | i | i | i | i | i | i
COc1ccc(OC)c(NC(=O)CSc2nnc(Cn3c(=O)sc4ccccc43)n2C)c1 | i | i | i | i | i | i
O=C(NCc1cccs1)c1cc2ccccc2o1 | i | i | i | i | i | i
COCc1cc(C)nc(Nc2ccc(C)c(C)c2)c1C#N | i | i | i | i | i | i
Cc1ccc(-c2cc(C(=O)NCCCn3ccnc3)c3cc(Br)ccc3n2)o1 | 2.86 | i | i | i | i | i
COc1ccccc1N1CCN(C(=O)c2c(-c3ccccc3)noc2C)CC1 | i | i | i | i | i | i
CCCCOc1ncnc2c1[nH]c1ccccc12 | 2.3 | i | i | i | i | i
Cc1cc(N2CCOCC2)nc2ccc(NC(=O)CCC(=O)N3CCCCC3)cc12 | 4.7 | i | i | i | i | nt
CCC(=O)N(CCO)Cc1cc2ccc(C)c(C)c2[nH]c1=O | i | i | i | i | i | i
N#Cc1c(N)oc(-c2ccccc2)c1-c1ccccc1 | i | i | i | i | i | i
CCOC(=O)Cc1c(C)nc2c(-c3cccc(Br)c3)c[nH]n2c1=O | 2.2 | i | i | i | i | nt
SMILES | Autofluor 339 | NADH enzymes | A340 absorber | Spn PMK inh | MK inhibit | DPM-DC inhibit
Cc1ccc2nc(NC3=NCN(Cc4ccc5c(c4)OCO5)CN3)nc(C)c2c1 | i | i | i | i | i | i
O=c1[nH]c(Nc2ccccc2)cc2ccccc12 | 3.38 | i | i | i | i | nt
COc1ccc(-c2cc(C(F)F)n3ncc(C(=O)NCCCN4CCCC4=O)c3n2)cc1 | 2.2 | i | i | i | i | nt
COc1cccc2cc(-c3cn4cccc(C)c4n3)c(=O)oc12 | i | i | i | i | i | i
COC(=O)c1cc(COc2ccc3ccc(=O)oc3c2)c(C)o1 | 2.11 | i | i | i | i | nt
Cc1c(C(=O)NCC2CCCO2)sc2nc(-c3ccc(F)cc3)cn12 (centres undefined) | i | i | i | i | i | i
COc1ccc2c(C)c(C(=O)NCC(C)O)oc2c1OC (centres undefined) | 2.3 | i | i | i | i | nt
COc1ccc(Cl)cc1CSc1n[nH]c(C)n1 | i | i | i | i | i | i
Cc1ncoc1C(=O)Nc1nccs1 | i | i | i | i | i | i
C=CCn1c(-c2ccc(N)cc2)nc2ccccc21 | 2.12 | i | i | i | i | nt
CCC(=O)Nc1c2c(nn1-c1ccc(OC)cc1)CS(=O)C2 (centres undefined) | i | i | i | i | i | i
CCOC(=O)c1cc2c(=O)n3ccccc3nc2n(C(C)C)c1=NC(=O)c1ccncc1 | i | i | i | i | i | +
Nc1nc2sc3c(c2cc1C(=O)N1CCOCC1)CCCC3 | 2.2 | i | i | i | i | nt
COc1cc2cc(CN(C(=O)NC3CCCCC3)C3CCCC3)c(=O)[nH]c2cc1OC | 3.9 | i | i | i | i | nt
Cc1c(C(=O)O)cnc2cc(-c3ccc(Cl)cc3)nn12 | 2.06 | i | i | i | i | nt
CCOc1ccc(OCC)c(NC(=O)Cn2cccc2)c1 | i | i | i | i | i | i
CCC(=O)c1cc2c(cc1NC(=O)c1ccc(C)cc1)OCCO2 | 3.1 | i | i | i | i | nt
N=c1c(C(=O)NCc2ccco2)cc2c(=O)n3ccccc3nc2n1Cc1ccc(Cl)cc1 | 2.5 | i | i | i | i | i
O=C(Nc1nc2c(ccc3ccccc32)s1)c1ccco1 | 2.8 | i | i | i | i | i
C1CN(c2nc3nonc3n3nnnc23)CCO1 | i | i | i | i | i | i
COc1ccc(-c2nnc(N)s2)cc1 | i | i | i | i | i | i
CCOc1cc(-c2nc3ccccn3c2NCC2CCCO2)ccc1O (centres undefined) | 3 | i | i | i | i | nt
Cc1nn(CCC(=O)O)c2nc(-c3cccnc3)cc(C(F)(F)F)c12 | 4.9 | i | i | i | i | nt
O=S(=O)(c1cccc2nsnc12)N1CCc2ccccc2C1 | i | i | i | i | i | i
Cc1ccc(C2NC(=O)c3c(sc4c3CCN(C)C4)N2)o1 (centres undefined) | i | i | i | i | i | i
COc1ccc(-n2cnnc2SCC(=O)N(C)C2CCS(=O)(=O)C2)cc1 (centres undefined) | i | i | i | i | i | i
COc1ccc(CCNc2oc(COc3ccccc3F)nc2C#N)cc1 | i | i | i | i | i | i
O=c1c(-c2ccc(Cl)cc2)coc2c(CN3CCOCC3)c(O)ccc12 | 2.2 | i | i | i | i | nt
CC(CCc1ccccc1)NC(=O)c1ccncc1 (centres undefined) | i | i | i | i | i | i
